PubChem BioAssay (NCI)
The panel holds about 83,000 compounds, 20% with a hit somewhere; the sample as a whole holds those more often.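 Activity criterion: percent growth below 10, measured after cells in 96-well plates were exposed to a single compound concentration for 48 hours.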 Activity calls are given as the source filed them.

What was measured:
Assay in all cases: NCI-60 one-dose screen, 48 h (100 = growth as untreated, 0 = no growth, -100 = all killed)
Settings in all cases: 10 µM unless noted
NCI-H23 lung = test system: NCI-H23 lung
NCI-H226 lung = test system: NCI-H226 lung
NCI-H322M lung = test system: NCI-H322M lung
HOP-62 NSCLC = test system: HOP-62 NSCLC
NCI-H460 lung = test system: NCI-H460 lung
HOP-92 NSCLC = test system: HOP-92 NSCLC
NCI-H522 lung = test system: NCI-H522 lung
A549/ATCC NSCLC = test system: A549/ATCC NSCLC
786-0 renal = test system: 786-0 renal
COLO 205 colon = test system: COLO 205 colon
DU-145 prostate = test system: DU-145 prostate
K-562 leukemia = test system: K-562 leukemia
MALME-3M melanoma = test system: MALME-3M melanoma
MDA-MB-231 breast = test system: MDA-MB-231 breast
RXF 393 renal = test system: RXF 393 renal
SF-268 CNS = test system: SF-268 CNS
SF-295 CNS = test system: SF-295 CNS
SF-539 CNS = test system: SF-539 CNS
UACC-257 melanoma = test system: UACC-257 melanoma
M14 melanoma = test system: M14 melanoma

Measured: growth

COP(=O)(OC)C(O)c1ccc(Cl)cc1 (stereo not given)
inactive: NCI-H23 lung 98.8% | NCI-H226 lung 102% | NCI-H322M lung 84.2% | HOP-62 NSCLC 104% | NCI-H460 lung 103% | HOP-92 NSCLC 98.1% | NCI-H522 lung 89.1% | A549/ATCC NSCLC 98.3% | 786-0 renal 101% | COLO 205 colon 102% | DU-145 prostate 97.9% | K-562 leukemia 117% | MALME-3M melanoma 101% | MDA-MB-231 breast 123% | RXF 393 renal 108% | SF-268 CNS 94.6% | SF-295 CNS 100% | SF-539 CNS 103% | UACC-257 melanoma 99.7% | M14 melanoma 96.4%

COc1ccc2c(c1)c(-c1nc(-c3cn(C)c4ncccc34)cs1)cn2CCN1CCOCC1
active: K-562 leukemia 9.83%
inactive: NCI-H23 lung 40.2% | NCI-H226 lung 43% | NCI-H322M lung 62.3% | HOP-62 NSCLC 12.5% | NCI-H460 lung 23.9% | HOP-92 NSCLC 31.3% | NCI-H522 lung 19.9% | A549/ATCC NSCLC 30.5% | 786-0 renal 44.4% | COLO 205 colon 33.2% | DU-145 prostate 36.3% | MALME-3M melanoma 71.5% | MDA-MB-231 breast 56.8% | RXF 393 renal 56.7% | SF-268 CNS 48.4% | SF-295 CNS 49.3% | SF-539 CNS 48% | UACC-257 melanoma 93.2% | M14 melanoma 31.9%

CC(C)OC(=O)[C@H](C)NP(=O)(Oc1ccccc1)C1CCCN(O)C1=O (stereo not given in full)
inactive: NCI-H23 lung 89.6% | NCI-H226 lung 70.9% | NCI-H322M lung 84.6% | HOP-62 NSCLC 111% | NCI-H460 lung 105% | HOP-92 NSCLC 104% | NCI-H522 lung 97.6% | A549/ATCC NSCLC 105% | 786-0 renal 94.3% | COLO 205 colon 93.1% | DU-145 prostate 98.1% | K-562 leukemia 94.2% | MALME-3M melanoma 43.6% | MDA-MB-231 breast 92.3% | RXF 393 renal 57.2% | SF-268 CNS 93.9% | SF-295 CNS 95.6% | SF-539 CNS 87.7% | UACC-257 melanoma 93.8% | M14 melanoma 66.5%

Cn1cc(-c2csc(-c3cn(CCN4CCOCC4)c4ccccc34)n2)c2cccnc21
inactive: NCI-H23 lung 62.6% | NCI-H226 lung 41.4% | NCI-H322M lung 84.8% | HOP-62 NSCLC 55.3% | NCI-H460 lung 75.3% | HOP-92 NSCLC 48.6% | NCI-H522 lung 40.6% | A549/ATCC NSCLC 63% | 786-0 renal 75.5% | COLO 205 colon 51.2% | DU-145 prostate 89.1% | K-562 leukemia 44.8% | MALME-3M melanoma 81.4% | MDA-MB-231 breast 69.8% | RXF 393 renal 93.7% | SF-268 CNS 79.8% | SF-295 CNS 72.2% | SF-539 CNS 73.2% | UACC-257 melanoma 90.7% | M14 melanoma 39%

CCOC(=O)[C@@H](C)C[C@H](Cc1ccccc1)NC(=O)c1nc([C@@H](C[C@H](C(C)C)N(C)C(=O)[C@@H](NC(=O)[C@H]2CCCCN2C)C(C)C)OC(C)=O)sc1CCOCc1ccccc1
active: NCI-H226 lung -80.6% | HOP-62 NSCLC -42.7% | NCI-H460 lung -54.8% | HOP-92 NSCLC -16.5% | NCI-H522 lung -49.2% | A549/ATCC NSCLC -31.1% | 786-0 renal -38.6% | COLO 205 colon -70.9% | DU-145 prostate -27.3% | K-562 leukemia -31.4% | MALME-3M melanoma -77.4% | MDA-MB-231 breast -49.8% | RXF 393 renal -14.2% | SF-268 CNS -38% | SF-295 CNS -33.6% | SF-539 CNS -69.2% | UACC-257 melanoma -7.85% | M14 melanoma -57.1%
inactive: NCI-H23 lung 14.7% | NCI-H322M lung 11.9%

ClCCN(CCCl)c1ccc(OCc2ccccc2)cc1
inactive: NCI-H23 lung 58.7% | NCI-H226 lung 84.6% | NCI-H322M lung 102% | HOP-62 NSCLC 54.8% | NCI-H460 lung 20.3% | HOP-92 NSCLC 57.3% | NCI-H522 lung 75.1% | A549/ATCC NSCLC 45.7% | 786-0 renal 19% | COLO 205 colon 75.9% | DU-145 prostate 26.3% | K-562 leukemia 73.3% | MALME-3M melanoma 90.9% | MDA-MB-231 breast 106% | RXF 393 renal 82.1% | SF-268 CNS 36% | SF-295 CNS 10.3% | UACC-257 melanoma 74.2% | M14 melanoma 41.9%
active: SF-539 CNS 8.54%

COC(=O)[C@@H](C)C[C@H](Cc1ccccc1)NC(=O)c1nc([C@@H](C[C@H](C(C)C)N(C)C(=O)[C@@H](NC(=O)[C@H]2CC(=O)CCN2C)C(C)C)OC(C)=O)sc1C(C)C
active: NCI-H226 lung -25.2% | NCI-H460 lung 3.43% | NCI-H522 lung -30.5% | 786-0 renal 6.83% | COLO 205 colon -39.9% | DU-145 prostate -11.3% | MDA-MB-231 breast 6.36% | RXF 393 renal 6.58% | SF-295 CNS -1.71% | SF-539 CNS -18% | M14 melanoma -10.3%
inactive: NCI-H23 lung 26.5% | NCI-H322M lung 30.1% | HOP-62 NSCLC 15.6% | HOP-92 NSCLC 34.8% | A549/ATCC NSCLC 18.7% | K-562 leukemia 12.3% | MALME-3M melanoma 44.3% | SF-268 CNS 20% | UACC-257 melanoma 77.6%

O=[N+]([O-])c1cnc[nH]1
inactive: NCI-H23 lung 103% | NCI-H226 lung 105% | NCI-H322M lung 121% | HOP-62 NSCLC 106% | NCI-H460 lung 108% | HOP-92 NSCLC 93.7% | NCI-H522 lung 106% | A549/ATCC NSCLC 103% | 786-0 renal 112% | COLO 205 colon 119% | DU-145 prostate 116% | K-562 leukemia 123% | MALME-3M melanoma 112% | MDA-MB-231 breast 101% | RXF 393 renal 128% | SF-268 CNS 106% | SF-295 CNS 104% | SF-539 CNS 110% | UACC-257 melanoma 103% | M14 melanoma 119%

O=C(CC1(O)C(=O)N(Cc2ccccc2)c2ccc(Cl)cc21)c1ccc(C(=O)NCC2CCC3(CC2)OOC2(CCCCC2)OO3)cc1 (stereo not given)
active: NCI-H23 lung -67% | NCI-H226 lung -41.3% | HOP-62 NSCLC -65.3% | NCI-H460 lung -47.2% | HOP-92 NSCLC -73.2% | NCI-H522 lung -26.7% | A549/ATCC NSCLC -55.8% | 786-0 renal -73.6% | COLO 205 colon -66.5% | DU-145 prostate -97.6% | K-562 leukemia -49% | MALME-3M melanoma -70.3% | MDA-MB-231 breast -74.9% | RXF 393 renal -80.5% | SF-268 CNS -49.6% | SF-295 CNS -8.3% | SF-539 CNS -81.1%
inactive: NCI-H322M lung 64.2% | UACC-257 melanoma 26.4% | M14 melanoma 25.5%

COc1ccc(Nc2ccc([N+](=O)[O-])cc2[N+](=O)[O-])cc1CN(CCCl)CCCl
active: NCI-H460 lung 7.13% | RXF 393 renal -1.08%
inactive: NCI-H23 lung 18.4% | NCI-H226 lung 39.7% | NCI-H322M lung 45.8% | HOP-62 NSCLC 35.8% | HOP-92 NSCLC 39.2% | NCI-H522 lung 21.1% | A549/ATCC NSCLC 33.5% | 786-0 renal 18.4% | COLO 205 colon 38% | DU-145 prostate 35.8% | K-562 leukemia 24.4% | MALME-3M melanoma 55.1% | MDA-MB-231 breast 44.1% | SF-268 CNS 24.9% | SF-295 CNS 37.6% | SF-539 CNS 15.9% | UACC-257 melanoma 62.9% | M14 melanoma 46.7%

Clc1cccc(Cl)c1Cl
inactive: NCI-H23 lung 102% | NCI-H226 lung 101% | NCI-H322M lung 99.5% | HOP-62 NSCLC 99% | NCI-H460 lung 107% | HOP-92 NSCLC 113% | NCI-H522 lung 65.1% | A549/ATCC NSCLC 85.9% | 786-0 renal 96.1% | COLO 205 colon 122% | DU-145 prostate 101% | K-562 leukemia 84.9% | MALME-3M melanoma 103% | MDA-MB-231 breast 117% | RXF 393 renal 122% | SF-268 CNS 97.5% | SF-295 CNS 95.1% | SF-539 CNS 100% | UACC-257 melanoma 86.6% | M14 melanoma 94.7%

Cc1cccc(N2CCN(C(C)C#N)CC2)c1 (stereo not given)
inactive: NCI-H23 lung 97.6% | NCI-H226 lung 96.6% | NCI-H322M lung 93.8% | HOP-62 NSCLC 107% | NCI-H460 lung 109% | HOP-92 NSCLC 91.4% | NCI-H522 lung 88.9% | A549/ATCC NSCLC 107% | 786-0 renal 90.3% | COLO 205 colon 105% | DU-145 prostate 107% | K-562 leukemia 98.4% | MALME-3M melanoma 102% | MDA-MB-231 breast 104% | RXF 393 renal 105% | SF-268 CNS 103% | SF-295 CNS 84.6% | SF-539 CNS 104% | UACC-257 melanoma 97.9% | M14 melanoma 105%

CCCCCCCCCCCCCCCCCC1OC[C@@H](COC(=O)O[C@@H](C(=O)O[C@H]2C[C@@]3(O)[C@@H](OC(=O)c4ccccc4)[C@@H]4[C@]5(OC(C)=O)CO[C@@H]5C[C@H](O)[C@@]4(C)C(=O)[C@H](OC(C)=O)C(=C2C)C3(C)C)[C@@H](NC(=O)c2ccccc2)c2ccccc2)O1 (stereo not given in full)
inactive: NCI-H23 lung 54.2% | NCI-H226 lung 83.4% | NCI-H322M lung 55.7% | HOP-62 NSCLC 68.4% | NCI-H460 lung 20.4% | HOP-92 NSCLC 66.4% | NCI-H522 lung 57.6% | A549/ATCC NSCLC 47.5% | 786-0 renal 90.6% | COLO 205 colon 13.1% | DU-145 prostate 45.1% | K-562 leukemia 46.6% | MALME-3M melanoma 50.5% | MDA-MB-231 breast 60.5% | RXF 393 renal 63.1% | SF-268 CNS 66% | SF-295 CNS 61% | SF-539 CNS 51.9% | UACC-257 melanoma 69.8% | M14 melanoma 38.8%

CCOc1ccccc1C(=O)OCC(Cl)(Cl)Cl
inactive: NCI-H23 lung 102% | NCI-H226 lung 101% | NCI-H322M lung 102% | HOP-62 NSCLC 99.9% | NCI-H460 lung 107% | HOP-92 NSCLC 113% | NCI-H522 lung 105% | A549/ATCC NSCLC 106% | 786-0 renal 99.6% | COLO 205 colon 102% | DU-145 prostate 99.8% | K-562 leukemia 98.8% | MALME-3M melanoma 109% | MDA-MB-231 breast 114% | RXF 393 renal 109% | SF-268 CNS 101% | SF-295 CNS 105% | SF-539 CNS 101% | UACC-257 melanoma 112% | M14 melanoma 103%
